From PubChem BioAssay (EPA / NIEHS)
Several values for one entry are separate records, joined by “and”; a condition that tells them apart may be missing. Equal entries are not always repeated. Some structures have more than one record in an assay (separate samples or runs), and their calls can disagree. Activity calls are given as the source filed them. How the source made its calls: active means hit-call score of the fitted dose curve at least 0.9, where 1 is the maximum; inactive means score below 0.9.

The compounds below were run on Interleukin-8 (IL8), CXCL8 (gene 3576) (assay: BSK_IMphg_IL8: BioMAP Diversity Plus: IMphg Assay for Interleukin-8 (IL8) Biomarker Activity (AID 2284277)). Conditions: primary human endothelial cells with macrophages.
Protocol: BSK_IMphg is a cell-based, multiplexed-readout assay that uses venular endothelial cells and macrophages, a human vascular primary cell, with measurements taken at 24 hours after chemical dosing in a microplate: 96-well plate.BSK_IMphg_IL8 is an assay component measured in the BSK_IMphg assay. It measures IL-8 antibody related to regulation of gene expression using ELISA technology.Data from the assay component BSK_IMphg_IL8 was analyzed at the endpoint, BSK_IMphg_IL8, in the positive analysis fitting direction relative to DMSO as the negative control and baseline of activity. Using a type of binding reporter, gain or loss-of-signal activity can be used to understand protein changes. To generalize the intended target to other relatable targets, this assay endpoint is annotated to the 'cytokine' intended target family, where the subfamily is 'interleukins'.
The levels of cell surface (or secreted, indicated by the prefix "s") biomarker endpoints were measured by ELISA. Overt cytotoxicity to cells in confluent adherent cultures (all systems other than the BT system) was assessed by measuring total protein levels using sulforhodamine B (SRB) staining in parallel cultures at the time of biomarker measurements, indicated as SRB endpoints. For proliferation assays for adherent cell types, individual cell types are cultured at sub-confluence and relative cell numbers quantified by SRB staining at time points optimized for each system (48 h: 3C and CASM3C systems; 72 h: BT and HDF3CGF systems; 96 h: SAg system). SRB was performed by staining cells with 0.1% SRB after fixation with 10% TCA and reading wells at 560 nm.Viability and proliferation of PBMC (T cells) was quantified by Alamar Blue reduction for the SAg and BT systems. For PBMC viability (referred to as PBMC Cytotoxicity within the assay endpoint names), cells were plated (75,000/well in a 96-well plate) and then chemical samples added for 1 h before addition of activators, SEB and TSST-1 (20 ng/mL final concentration each). Cells were incubated for 90 h. Then, Alamar Blue (20 uL/well) (Invitrogen, Cat DAL1100) was added for 6 h, and the plates were read with a fluorescence microplate reader at 546/580 nm (excitation/emission). For PBMC proliferation, cells were plated and activated as above but incubated for only 16 h prior to addition of Alamar Blue. Plates were read after 6 h.
In the case of `OCC(F)(F)C(F)(F)C(F)(F)C(F)(F)C(F)(F)C(F)(F)C(F)(F)C(F)(F)CO`, the AC50 is reported as 48.8 µM (active) and 48.9 µM (active).
For `O=C(O)C(F)(F)C(F)(F)C(F)(F)OC(F)(C(F)(F)F)C(F)(F)F`, the AC50 was 16.1 µM (active) and the outcome was “inactive”.
`OCC(O)CC(F)(F)C(F)(F)C(F)(F)C(F)(F)F` (stereo not given) was tested, and the outcome was “inactive”.
For `CCOC(=O)CC(=O)C(F)(F)C(F)(F)F`, the outcome was “inactive”.
For `O=C(O)C(F)(F)OC(F)(F)C(F)(F)OC(F)(F)C(F)(F)OC(F)(F)F`, the outcome was “inactive” and the AC50 was 5.47 µM (active) and 14.2 µM (active).
With `NC(=O)C(F)(F)C(F)(F)C(F)(F)C(F)(F)C(F)(F)C(F)(F)C(F)(F)F` the outcome was “inactive”.
`O=S(=O)(O)CCC(F)(F)C(F)(F)C(F)(F)C(F)(F)C(F)(F)C(F)(F)C(F)(F)C(F)(F)F` was tested, and the outcome was “inactive”.
`FC(F)(F)C(F)(F)C(F)(F)CC1CO1` (stereo not given) was tested, and the outcome was “inactive”.
For `O=C(F)C1(F)C(F)(F)C(F)(F)C(F)(F)C(F)(F)C1(F)F`, the outcome was “inactive”.
`O=C(Cl)C(F)(F)C(F)(F)C(F)(F)C(F)(F)C(F)(F)C(F)(F)F` was tested, and the AC50 was 15.8 µM (active) and 21.5 µM (active) and the outcome was “inactive”.
`NCC(F)(F)C(F)(F)C(F)(F)C(F)(F)C(F)(F)C(F)(F)F` was tested, and the outcome was “inactive”.
With `CCN(CCO)S(=O)(=O)C(F)(F)C(F)(F)C(F)(F)C(F)(F)C(F)(F)C(F)(F)C(F)(F)C(F)(F)F` the outcome was “inactive” and the AC50 was 50.9 µM (active).
For `C=CC(=O)OCC(F)(F)C(F)(F)C(F)(F)COC(=O)C=C`, the AC50 was 50.7 µM (active) and 45.9 µM (active).
`FC(F)(F)C(F)(F)C(F)(F)C(F)(F)C(F)(F)C(F)(F)C(F)(F)CCI` was tested, and the outcome was “inactive”.
For `OCC(O)CC(F)(F)C(F)(F)C(F)(F)C(F)(F)C(F)(F)C(F)(F)C(F)(F)C(F)(F)F` (stereo not given), the outcome was “inactive”.
In the case of `NC(O)(C(F)(F)F)C(F)(F)F`, the outcome is reported as “inactive”.
`COC(F)(C(F)F)C(F)(F)F` (stereo not given) was tested, and the outcome was “inactive”.
With `O=C(Cl)C(F)(F)C(F)(F)C(F)(F)C(F)(F)C(F)(F)C(F)(F)C(F)(F)F` the AC50 was 30 µM (active) and 36.9 µM (active).
`NC(=O)C(F)(F)C(F)(F)C(F)(F)C(F)(F)C(N)=O` was tested, and the outcome was “inactive”.
With `OCCCC(F)(F)C(F)(F)C(F)(F)C(F)(F)C(F)(F)C(F)(F)C(F)(F)C(F)(F)F` the outcome was “inactive”.
For `NC(=O)C(F)(F)C(F)(F)C(F)(F)F`, the outcome was “inactive”.
In the case of `CNS(=O)(=O)C(F)(F)C(F)(F)C(F)(F)C(F)(F)C(F)(F)C(F)(F)C(F)(F)C(F)(F)F`, the outcome is reported as “inactive” and the AC50 is reported as 14.5 µM (active).
In the case of `O=C(O)CCC(F)(F)C(F)(F)C(F)(F)C(F)(F)C(F)(F)C(F)(F)C(F)(F)F`, the AC50 is reported as 1.98 µM (active) and 2.14 µM (active).
For `C[Si](Cl)(Cl)CCC(F)(F)C(F)(F)C(F)(F)C(F)(F)C(F)(F)C(F)(F)F`, the outcome was “inactive”.
With `O=C(O)C(F)(F)C(F)(F)C(F)(F)C(F)(F)C(F)(F)C(F)(F)C(F)F` the AC50 was 30 µM (active) and 21.7 µM (active) and 32.1 µM (active).
In the case of `C=C(C)C(=O)OCC(F)(F)C(F)(F)C(F)(F)C(F)F`, the outcome is reported as “inactive”.
For `O=S(=O)(OCC(F)(F)F)C(F)(F)C(F)(F)C(F)(F)C(F)(F)F`, the outcome was “inactive”.
`C=CC(=O)OCC(F)(F)C(F)(F)C(F)(F)C(F)(F)C(F)(F)C(F)(F)C(F)(F)C(F)F` was tested, and the outcome was “inactive”.
In the case of `OCC(F)(F)C(F)(F)C(F)(F)C(F)(F)C(F)(F)C(F)(F)CO`, the outcome is reported as “inactive”.
In the case of `O=S(=O)(Cl)C(F)(F)C(F)(F)C(F)(F)C(F)(F)C(F)(F)C(F)(F)C(F)(F)C(F)(F)F`, the outcome is reported as “inactive” and the AC50 is reported as 36.7 µM (active).
For `NS(=O)(=O)C(F)(F)C(F)(F)C(F)(F)C(F)(F)C(F)(F)C(F)(F)F`, the AC50 was 16.3 µM (active) and 8.64 µM (active).
For `O=C(O)CCC(F)(F)C(F)(F)C(F)(F)F`, the outcome was “inactive”.
For `OCC(F)(F)C(F)(F)C(F)(F)CO`, the outcome was “inactive”.
For `O=C(O)C(F)(F)C(F)(F)C(F)(F)C(=O)O`, the outcome was “inactive”.
